The text below walks through data of PubChem BioAssay (Tox21).

The nature of assay [1]: Nuclear factor erythroid 2-related factor 2/antioxidant responsive element (Nrf2/ARE) small molecule agonists: qHTS cell viability counter screen in human keratinocytes (AID 1919968; active = well fitted curve in the direction sought with a large enough effect in the repeat runs; an effect the other way counts as inactive or inconclusive; also: nearly all actives have a fitted effect of over 55% in size; also: potency is read from the fitted curve at half-maximal effect). An outline of the steps:
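KeratinoSens HaCaT cells, 1,500/well, preincubated 5 h, then exposed to compounds in DMSO for 23 h at 37 C/5% CO2. Viability read as CellTiter-Fluor fluorescence after 1 h, in the same wells as the ARE-luciferase read.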

The nature of assay [2]: Nuclear factor erythroid 2-related factor 2/antioxidant responsive element (Nrf2/ARE) small molecule agonists: luciferase reporter gene qHTS assay in human keratinocytes (AID 1919969). Also: nearly all actives have a fitted effect of over 35% in size. Also: potency is read from the fitted curve at half-maximal effect. A general note: A reporter such as luciferase makes a cellular process visible.
The target in assay [3] is Gonadotropin-releasing hormone receptor (Homo sapiens) (UniProt P30968). The assay can be described thus: Human gonadotropin-releasing hormone receptor (GnRHR) small molecule agonists, calcium flux assay in GnRHR-HEK293 cells (AID 1920063). Also: nearly all actives have a fitted effect of over 35% in size. The procedure, abridged: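 HEK293 cells stably expressing human GnRHR were dye-loaded for 1 h at 37 C. Compound was added in agonist mode and fluorescence (Ex/Em 480/540) recorded kinetically for 3 min. Fifteen concentrations, triplicates.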
Chain of Gonadotropin-releasing hormone receptor (Homo sapiens) (P30968 whole entry, looked up): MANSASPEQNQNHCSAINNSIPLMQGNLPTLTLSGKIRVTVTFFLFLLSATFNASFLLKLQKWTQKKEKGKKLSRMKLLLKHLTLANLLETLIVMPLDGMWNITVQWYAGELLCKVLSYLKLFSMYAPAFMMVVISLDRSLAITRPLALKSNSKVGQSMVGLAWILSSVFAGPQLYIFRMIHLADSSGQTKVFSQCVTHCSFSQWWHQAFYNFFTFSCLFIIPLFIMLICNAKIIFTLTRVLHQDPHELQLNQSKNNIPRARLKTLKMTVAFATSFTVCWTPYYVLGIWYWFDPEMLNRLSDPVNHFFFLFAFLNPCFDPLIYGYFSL
In general terms: Calcium flux is commonly read through the fluorescence of an indicator in the cells.

For assay [4], the target named is KiSS-1 receptor (Homo sapiens) (UniProt Q969F8). The assay can be described thus: Human kisspeptin (KISS1R) small molecule agonists, calcium flux assay in KISS1R-HEK293 cells (AID 1920064; active = well fitted curve in the direction sought with a large enough effect in the repeat runs; an effect the other way counts as inactive or inconclusive). An outline of the steps:
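HEK293 cells stably expressing human KISS1R were loaded with calcium dye for 1 h at 37 C, then given compound; fluorescence (Ex/Em 480/540) was read kinetically for 3 min. Fifteen concentrations, triplicate.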

A short description of assay [5]: G protein-coupled receptor (GPCR) small molecule agonists, calcium flux assay: HEK293 wild type cell line counter screen (AID 1920065). The procedure, abridged: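 Wild-type HEK293 cells plated 18 h, loaded with calcium dye 1 h at 37 C, then compounds added in agonist mode (ATP as positive control). Kinetic fluorescence Ex/Em 480/540 recorded 3 min at 1 sec intervals; 15 concentrations, triplicate.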

Assay [6] is described as follows: p53 small molecule agonists, cell-based qHTS assay with human liver microsomes (AID 1963577). The procedure, abridged: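 Fluorescence of the beta-lactamase reporter in p53RE-bla cells, detected with LiveBLAzer substrate (2 h, room temperature, dark), served as the read-out after 16 h compound exposure at 37 C with human liver microsomes and NADPH, each 0.5 mg/mL final.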
For orientation: qHTS replaces the single test concentration by a dilution series.

Assay [7] can be described thus: p53 small molecule agonists, cell-based qHTS assay with rat liver microsomes (AID 1963578). An outline of the steps:
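Cells carrying a p53 response element–beta-lactamase reporter were plated and rested 5 h, then dosed with compound in DMSO plus rat liver microsomes and NADPH, each at 0.5 mg/mL final. After 16 h at 37 C, LiveBLAzer substrate was added for 2 h.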

Assay [8] is described as follows: p53 small molecule agonists, cell-based qHTS assay with rat liver microsomes: qHTS cell viability counter screen (AID 1963580). Also: nearly all actives have a fitted effect of over 45% in size. Also: potency is read from the fitted curve at half-maximal effect. An outline of the steps: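 p53RE-bla HCT-116 cells (4,000/well) rested 5 h at 37 C, then given Tox21 compounds in DMSO with rat liver microsomes (0.5 mg/mL final) plus NADPH (0.5 mg/mL final) for 16 h at 37 C. Viability read by CellTiter-Glo luminescence after 30 min at room temperature.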

The nature of assay [9]: p53 small molecule agonists, cell-based qHTS assay: qHTS cell viability counter screen (AID 1963581). Also: nearly all actives have a fitted effect of over 45% in size. Also: potency is read from the fitted curve at half-maximal effect. An outline of the steps:
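p53RE-bla HCT-116 cells, compounds added 5 h after plating and incubated 16 h at 37 C. Cytotoxicity measured in the same wells as intracellular ATP by CellTiter-Glo luminescence after 30 min at room temperature.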

Assay [10] can be described thus: p53 small molecule agonists, cell-based qHTS assay (AID 1963582; active = well fitted activation curve with a large enough effect in the signal ratio in the repeat runs, not every such curve was filed as active; the % refers to the signal ratio; also: potency is read from the fitted curve at half-maximal effect). An outline of the steps: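 p53RE-bla reporter cells, compounds added in DMSO after 5 h plating, incubated 16 h at 37 C. Beta-lactamase read via 2 h room-temperature LiveBLAzer B/G FRET substrate, fluorescence intensity.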
The target in assay [11] is 5-hydroxytryptamine receptor 2A (Homo sapiens) (UniProt P28223). The assay can be described thus: 5-hydroxytryptamine receptor 2A (HTR2A) small molecule antagonists, cell-based qHTS assay (AID 1963586). Also: nearly all actives have a fitted effect of over 45% in size. An outline of the steps: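 Antagonist-mode intracellular calcium assay: DOI (4 nM) added after 5 min compound pre-incubation at room temperature to dye-loaded HTR2A-CHO cells. Fluorescence followed for 3 min, sampled every second.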
Chain of 5-hydroxytryptamine receptor 2A (Homo sapiens) (P28223 whole entry, looked up): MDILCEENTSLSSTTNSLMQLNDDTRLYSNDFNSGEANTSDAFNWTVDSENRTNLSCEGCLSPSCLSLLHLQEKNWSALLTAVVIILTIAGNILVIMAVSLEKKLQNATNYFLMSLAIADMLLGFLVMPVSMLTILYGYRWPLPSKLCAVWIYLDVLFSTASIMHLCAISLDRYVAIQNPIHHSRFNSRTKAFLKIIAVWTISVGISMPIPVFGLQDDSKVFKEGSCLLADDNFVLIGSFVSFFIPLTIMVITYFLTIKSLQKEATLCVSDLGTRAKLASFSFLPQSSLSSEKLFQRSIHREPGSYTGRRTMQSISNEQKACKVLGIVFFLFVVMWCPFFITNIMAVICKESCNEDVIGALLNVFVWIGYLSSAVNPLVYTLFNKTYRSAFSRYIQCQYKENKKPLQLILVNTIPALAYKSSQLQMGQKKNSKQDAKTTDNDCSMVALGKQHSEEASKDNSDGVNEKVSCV

The target is the same in assay [12]. The assay can be described thus: 5-hydroxytryptamine receptor 2A (HTR2A) small molecule agonists, cell-based qHTS assay (AID 1963587). Also: nearly all actives have a fitted effect of over 30% in size. An outline of the steps:
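HTR2A-CHO cells, plated 18 h at 37 C/5% CO2, dye-loaded 1 h at 37 C; compounds in DMSO added by pin tool (agonist mode). Intracellular calcium flux read as kinetic fluorescence on FDSS over 2 min at 1 s intervals.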

Assay [13] concerns the target Muscarinic acetylcholine receptor M1 (Homo sapiens) (UniProt P11229). The assay can be described thus: Cholinergic receptor muscarinic 1 (CHRM1) small molecule antagonists, cell-based qHTS assay (AID 1963588). Also: nearly all actives have a fitted effect of over 40% in size. An outline of the steps: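 CHRM1-CHO calcium-flux assay, antagonist mode. Cells were seeded 18 h, dye-loaded 1 h at 37 C and given compound for 5 min at RT, then acetylcholine was added at 50nM. FDSS fluorescence was read 3 min; 15 concentrations, three runs.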

Assay [14] shares this target. The assay can be described thus: Cholinergic receptor muscarinic 1 (CHRM1) small molecule agonists, cell-based qHTS assay (AID 1963589). Also: nearly all actives have a fitted effect of over 35% in size. An outline of the steps:
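CHO cells stably expressing human CHRM1 were loaded with calcium dye for 1 h at 37 C, then compound was added in agonist mode. Intracellular calcium fluorescence was followed kinetically at 1 s intervals. Fifteen concentrations were tested in three independent runs.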

In assay [15] the target is Beta-2 adrenergic receptor (Homo sapiens) (UniProt P07550). The assay can be described thus: Adrenergic beta2 receptor (ADRB2) small molecule antagonists, cell-based qHTS assay (AID 1963592). Also: series mostly up to about 92 µM; nearly all actives have a fitted effect of over 50% in size. The procedure, abridged: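 Cells (CHO, stable ADRB2 overexpression) incubated 18-20hr at 37C; compounds added from DMSO; agonist mix (1nM isoproterenol, 100uM IBMX, 25uM Ro-20-1724) added; 0.5hr RT; d2-cAMP and anti-cAMP-cryptate added; 1hr RT; 665/615 nm read.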
Chain of Beta-2 adrenergic receptor (Homo sapiens) (P07550 whole entry, looked up): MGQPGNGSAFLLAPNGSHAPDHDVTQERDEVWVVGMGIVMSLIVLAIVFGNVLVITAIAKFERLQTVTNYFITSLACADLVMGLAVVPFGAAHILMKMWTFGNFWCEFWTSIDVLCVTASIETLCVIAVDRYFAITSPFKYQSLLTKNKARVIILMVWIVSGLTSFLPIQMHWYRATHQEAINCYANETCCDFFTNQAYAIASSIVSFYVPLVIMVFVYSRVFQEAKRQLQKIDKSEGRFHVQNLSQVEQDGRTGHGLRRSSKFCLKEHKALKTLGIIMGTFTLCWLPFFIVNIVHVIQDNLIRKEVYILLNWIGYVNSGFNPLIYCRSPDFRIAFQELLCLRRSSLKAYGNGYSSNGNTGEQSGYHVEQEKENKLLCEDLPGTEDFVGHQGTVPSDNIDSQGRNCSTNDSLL

The nature of assay [16]: cAMP Responsive Elements (CRE) small molecule agonists, cell-based qHTS assay (AID 1963590). An outline of the steps: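 CRE-bla HEK 293T cells, 2,000/well in DMEM with 10% dialyzed FBS and 25 mM HEPES, pre-incubated 18 h at 37 C, then exposed to compound 3 h at 37 C. Beta-lactamase reporter read with LiveBLAzer B/G FRET substrate after 2 h at room temperature.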
Assay [17] has as its target D(2) dopamine receptor (Homo sapiens) (UniProt P14416). The assay can be described thus: Dopamine D2 receptor (DRD2) small molecule agonists, cell-based qHTS assay (AID 1963594). Also: nearly all actives have a fitted effect of over 35% in size. An outline of the steps: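 HEK293 cells stably expressing DRD2 were cultured 24 h at 37 C, then given Ro20-1724 (0.1 mM final) and compounds for 10 min at room temperature. NKH477 (200nM) was then added for 30 min. cAMP was read by HTRF.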

For assay [18] the target is unchanged. The assay can be described thus: Dopamine D2 receptor (DRD2) small molecule antagonists, cell-based qHTS assay (AID 1963595; active = well fitted inhibition curve with a large enough effect in the signal ratio in the repeat runs, with a control signal flat; the % refers to the signal ratio). An outline of the steps:
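In this cell-based antagonist screen, compounds act for 10 min at room temperature before a 30 min challenge with 12 nM quinpirole and 200 nM NKH477. cAMP is quantified by HTRF competition in DRD2-HEK293 cells containing 0.1 mM Ro20-1724.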

The nature of assay [19]: cAMP Responsive Elements (CRE) small molecule antagonists, cell-based qHTS assay (AID 1963591; active = well fitted inhibition curve with a large enough effect in the signal ratio in the repeat runs, not every such curve was filed as active; the % refers to the signal ratio). The procedure, abridged: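 CRE-bla HEK293T cells plated 18 h, then given compound plus NKH477 at 0.25 uM final for 3 h at 37C. Beta-lactamase reporter read with LiveBLAzer B/G FRET substrate after 2 h at room temperature.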

Values without a mark were called inactive. Inconclusive results are not listed. Activity calls are given as the source filed them. Unless noted, calls follow the shape of the full dose curve.
% is scaled to controls: 0 for no effect and ±100 for the full control effect.

Chain of D(2) dopamine receptor (Homo sapiens) (P14416 whole entry, looked up): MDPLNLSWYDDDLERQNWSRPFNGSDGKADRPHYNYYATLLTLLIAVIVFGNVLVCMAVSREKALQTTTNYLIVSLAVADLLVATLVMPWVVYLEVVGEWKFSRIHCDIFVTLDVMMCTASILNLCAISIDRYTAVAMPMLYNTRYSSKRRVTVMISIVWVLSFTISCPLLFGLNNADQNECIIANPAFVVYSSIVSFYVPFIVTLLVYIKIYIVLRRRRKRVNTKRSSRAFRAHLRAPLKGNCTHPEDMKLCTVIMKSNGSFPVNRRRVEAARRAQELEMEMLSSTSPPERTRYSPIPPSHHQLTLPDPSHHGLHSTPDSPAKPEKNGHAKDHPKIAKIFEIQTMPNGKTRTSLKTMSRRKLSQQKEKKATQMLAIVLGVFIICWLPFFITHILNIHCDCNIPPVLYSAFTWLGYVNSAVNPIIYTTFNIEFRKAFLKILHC
Chain of KiSS-1 receptor (Homo sapiens) (Q969F8 whole entry, looked up): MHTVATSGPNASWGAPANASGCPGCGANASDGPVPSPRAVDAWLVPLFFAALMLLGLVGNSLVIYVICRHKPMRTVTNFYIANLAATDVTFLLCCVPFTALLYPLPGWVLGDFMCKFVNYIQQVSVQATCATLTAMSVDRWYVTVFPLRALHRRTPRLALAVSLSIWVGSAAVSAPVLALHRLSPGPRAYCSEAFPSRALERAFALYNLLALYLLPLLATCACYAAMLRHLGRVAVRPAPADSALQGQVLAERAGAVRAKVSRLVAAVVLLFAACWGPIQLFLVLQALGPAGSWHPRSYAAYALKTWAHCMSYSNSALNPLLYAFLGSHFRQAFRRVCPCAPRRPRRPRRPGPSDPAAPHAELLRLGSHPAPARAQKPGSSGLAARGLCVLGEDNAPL
Chain of Muscarinic acetylcholine receptor M1 (Homo sapiens) (P11229 whole entry, looked up): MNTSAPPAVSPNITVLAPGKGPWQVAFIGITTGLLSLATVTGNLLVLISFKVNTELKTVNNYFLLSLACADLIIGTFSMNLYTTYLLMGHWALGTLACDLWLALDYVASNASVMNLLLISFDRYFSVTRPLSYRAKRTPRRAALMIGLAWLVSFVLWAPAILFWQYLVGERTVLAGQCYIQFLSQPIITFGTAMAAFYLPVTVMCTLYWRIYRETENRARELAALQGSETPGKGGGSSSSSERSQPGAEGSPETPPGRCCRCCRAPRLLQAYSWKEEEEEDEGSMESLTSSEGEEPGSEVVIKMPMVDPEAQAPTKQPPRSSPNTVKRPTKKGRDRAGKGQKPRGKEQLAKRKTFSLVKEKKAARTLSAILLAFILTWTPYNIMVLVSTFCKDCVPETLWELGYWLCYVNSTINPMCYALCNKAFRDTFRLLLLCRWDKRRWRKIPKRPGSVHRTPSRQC

In the case of `O=c1c(O)c(-c2ccc(O)cc2O)oc2cc(O)cc(O)c12`, the Potency result in [1], in assay [2], in assay [3], in [6], in [7] and in assay [8] was “inactive” each time. Besides, the Potency result in assay [9], in assay [10], in assay [11], in assay [12], in [13] and in assay [14] was “inactive” each time. The Potency result in assay [15] was “inactive”. In addition, the result in assay [4] and in assay [5] was inactive.
On to `OCCN1CN(CCO)CN(CCO)C1`, for which the Potency result in assay [1], in assay [2], in [3], in assay [6], in [7] and in assay [8] was “inactive” in each case. The Potency result in assay [9], in assay [10], in assay [11], in assay [12], in [13] and in [14] was “inactive” each time. Moreover, the Potency result in [16], in [15], in [17] and in assay [18] was “inactive” throughout. The outcome in [4] and in [5] was inactive.
For the compound `Oc1cccc2[nH]ccc12`, the Potency entry in [1], in [2], in [3], in assay [6], in [7] and in [8] was “inactive” each time. In addition, the Potency entry in [9], in [10], in assay [11], in [12], in [13] and in assay [14] was “inactive” in each case. The Potency entry in [16], in assay [19], in assay [17] and in [18] was “inactive” throughout. The outcome in assay [4] and in assay [5] was inactive.
On to `CC(C)(C)c1ccccc1`, for which the Potency result in assay [1], in assay [2], in assay [3], in assay [6], in assay [7] and in [8] was “inactive” throughout. Further, the Potency entry in assay [9], in [10], in assay [11], in [12], in assay [13] and in assay [14] was “inactive” each time. For the same compound, the Potency result in assay [16], in assay [19], in assay [15], in assay [17] and in assay [18] was “inactive” throughout. The result in assay [4] and in assay [5] was inactive.
`CCCCOCCOC(=O)CCCCCCCCC(=O)OCCOCCCC`: the Potency result in assay [1], in assay [2], in assay [3], in assay [6], in [7] and in assay [8] was “inactive” throughout. Moreover, the Potency entry in [9], in [10], in assay [11], in assay [12], in [13] and in assay [14] was “inactive” each time. The Potency result in [16], in assay [19], in [15], in [17] and in assay [18] was “inactive” in each case. The outcome in assay [4] and in [5] was inactive.
`C[C@@H]1CC[C@@]2(OC1)O[C@H]1C[C@H]3[C@@H]4CC[C@H]5C[C@@H](O)CC[C@]5(C)[C@H]4CC(=O)[C@]3(C)[C@H]1[C@@H]2C`: the activity change, negative = cytotoxicity was -14.4% [at 8.39 µM] in [1], 5.02% [at 5.99 µM] in assay [8] and -10.7% [at 5.99 µM] in [9]. In addition, the activity, positive = activation in [2] was -0.515% [at 8.39 µM]. Further, the activity change in assay [3] was -0.98% [at 5.22 µM, hits give high values]. The activation is 0.0336% [at 6.97 µM] in [4]; 1.09% [at 5.23 µM] in [5]; 1.05% [at 5.99 µM] in [6]; 0.138% [at 5.99 µM] in assay [7]; -0.0756% [at 5.99 µM] in [10]; -0.761% [at 7.02 µM] in assay [12]. For the same compound, the values for the activation in assay [14] and in [17] were 0.4% [at 6.97 µM] and -11.7% [at 8.39 µM], respectively. Further, the activity, negative = inhibition in [11] is 89.9% [at 5.62 µM]; in [13] it was 4.81% [at 5.58 µM]. For the same compound, the activity change, negative = inhibition is 0.931% [at 8.39 µM] in assay [19], -3.89% [at 8.39 µM] in assay [15] and -1.11% [at 8.38 µM] in assay [18].
`CC(C)C[C@H](NC(=O)[C@H](CCc1ccccc1)NC(=O)CN1CCOCC1)C(=O)N[C@@H](Cc1ccccc1)C(=O)N[C@@H](CC(C)C)C(=O)[C@@]1(C)CO1`: the Potency in [1] was 298 nM (active); in assay [2], 106 nM (active); in assay [8], 4460 nM (active); in [9], 630 nM (active); in assay [10] it was 112 nM (active). Besides, the Potency entry in assay [3], in assay [6], in assay [7], in assay [11], in assay [12] and in assay [13] was “inactive” throughout. For the same compound, the Potency result in [14], in assay [15], in assay [17] and in [18] was “inactive” each time. Besides, the result in assay [4] and in assay [5] was inactive.
